Pf growth 48h: inhibits P. falciparum growth in the first generation, 48 h; P. falciparum luciferase growth in erythrocytes, 48 h; Potency, µM (titrated, usually from 28.7 µM), without a hit: at the top dose activity change, negative = inhibition, actives largely listed as inhibitors; hit rate 5.9% among 310,000; AID 504832; further: potency means the concentration at half of the fitted maximal effect; on the % scale 0 is the no-effect control and ±100 the full control effect
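Here the parasites carry a stable luciferase gene and grow inside erythrocytes in Albumax-based RPMI medium with compound for one erythrocytic cycle. Activity is scored as loss of luminescent signal.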
CHX counter: counter-screen hit for Shiga toxin inhibitors, cycloheximide | hit rate 12% among 300,000 | AID 2314 | cell reporter, cycloheximide protein synthesis inhibition counterscreen | max response, %; in the data active means max response mostly above about 13%, no sharp cut-off; inactive means mostly below about 14%; further: read at 38.3 µM for the half of the compounds with a filed dose; 0% is about no effect
NS1 function inh: influenza NS1 inhibition; Potency, µM (titrated, usually from 46.1 µM), without a hit: top-dose activity, positive = more growth; hit rate 0.4% among 270,000; AID 2326; calls by dose curve; further: potency means the concentration at half of the fitted maximal effect; actives are rising curves; nearly all actives have a fitted effect of over 50% in size
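Growth recovery, yeast-based: influenza A NS1 expressed in S. cerevisiae causes slow growth, and suppressors are detected by OD600. The parent strain without NS1 is used as positive control.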
Pf growth 96h: inhibits malaria parasite growth, 96 h | hit rate 6.9% among 320,000 | Potency, µM (top dose mostly 28.7 µM), for the others: at the highest dose activity change, negative = inhibition, hits mostly inhibitors | P. falciparum luciferase reporter growth, 96 h; further: potency means the concentration at half of the fitted maximal effect; on the % scale 0 is the no-effect control and ±100 the full control effect
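Readout is luminescence from an integrated firefly luciferase in P. falciparum. Red cells, 2% hematocrit and 0.05% parasitemia final, were cultured with compound through two parasite generations (96 hours) at 37 C, 5% CO2.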
Shiga inhibitor: inhibitors of Shiga toxin in Vero cells; inhibition, % at 38.7 µM; AID 2315; Vero cells, Shiga toxin protein synthesis inhibition reporter; hit rate 9.2% among 290,000; in the data active means inhibition mostly above about 28%, no sharp cut-off; inactive means mostly below about 43%; further: 0% is about no effect
Sm TGR inh: blocks Schistosoma mansoni thioredoxin glutathione reductase. Q962Y6. purified TGR, DTNB reduction, TNB absorbance 405 nm. Potency, µM (doses to about 114 µM), for the others: top-dose activity change, negative = inhibition, actives largely listed as inhibitors. hit rate 3% among 360,000; further: potency means the concentration at half of the fitted maximal effect; on the % scale 0 is the no-effect control and ±100 the full control effect; nearly all actives have a fitted effect of over 60% in size
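TGR 20 nM + NADPH 100 uM (dispensed conc.), cpd preinc 15 min RT; start with NADPH (500 uM addition) then DTNB (15 mM addition). Kinetic TNB absorbance, 405 nm filter. Four-parameter Hill fit across titration.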
* marks the source's active call; other numbers are inactive results; i = inactive; ? = inconclusive; . = not tested or not shown. An excerpt weighted towards active compounds, which were near 21% of everything screened. Unless noted, the call rests on the fitted dose curve; in most records, active means well fitted curve in the direction sought with a large enough effect; inconclusive means small, poorly fitted or top-dose-only effect, or another doubt; inactive means no such curve, though single readings can be large; an effect the other way counts as inactive or inconclusive.

SMILES	Pf growth 48h	CHX counter	NS1 function inh	Pf growth 96h	Shiga inhibitor	Sm TGR inh
CCCNC(=S)N1CCC(C(=O)c2ccc(Cl)cc2)CC1	?	5	-15%	-3%	.	89µM*
COc1cccc(CC2(CO)CCN(CC3=CC[C@H]4C[C@@H]3C4(C)C)CC2)c1	22%	-4	3%	5%	-7	6%
Cc1ccc(N(Cc2cccs2)C(=O)c2ccccc2)cc1	.	.	.	.	.	2%
COc1ccc(NS(=O)(=O)c2cc(NC(=O)C3CC3)ccc2N2CCCCC2)cc1	-27%	-3	.	10µM*	2	5%
CCOc1cc(CNc2ccc(N3CCN(C(C)=O)CC3)cc2)cc(Br)c1OC	?	-5	-8%	?	-8	-20%
Cc1ccc(-n2ncc(C(=O)NCCN3CCN(C)CC3)c2C2CCN(C(=O)OC(C)(C)C)CC2)c(C)c1	.	.	.	.	.	1%
O=C(CSc1nc2ccc(Nc3nc(N4CCOCC4)nc(N4CCOCC4)n3)cc2s1)N1CCOCC1	-1%	-2	9%	-7%	-9	5%
C/C(=N\NC(=O)c1nn(C)c(C)c1Br)c1ccc(NC(=O)C2CCCC2)cc1	-18%	41*	-8%	13µM*	107*	-13%
CCN(CC)S(=O)(=O)c1ccc(N2CCOCC2)c(NC(=O)C2=COCCO2)c1	3.3µM*	-3	3%	2.1µM*	-30	19%
Cc1c(NC(=O)CN2CCN(c3ccccc3)CC2)c(=O)n(-c2ccccc2)n1C	15%	-1	5%	35%	-18	9%
CCOc1ccc(N/C(SC)=C(/C#N)C(N)=O)cc1	0%	-3	-15%	?	24	-5%
Cc1ccc(NC(=O)c2cc(S(=O)(=O)N3CCCC3)cn2C)cc1	-11%	-1	-11%	9%	5	-18%
Cc1ccc(C(=O)OCC(=O)Nc2c(Cl)cc(S(N)(=O)=O)cc2Cl)o1	1%	-2	5%	2%	-3	-6%
CC(C)N1CC(C(=O)Nc2cc(Cl)cc(Cl)c2)CC1=O (configuration not stated)	7%	-3	0%	56%	.	5%
COc1ccc(/C=C/C(=O)c2ccccc2O)cc1	210%	65*	-67%	-28%	106*	-2%
COc1cccc(/C=N/Nc2nnc3c(n2)[nH]c2ccccc23)c1OC	-6%	36*	-1%	0%	50*	-1%
CCO[C@H]1OC(C(=O)N2CCCCCCC2)=C[C@@H](C)[C@@H]1CCCO	-28%	1	2%	-14%	-17	8%
Cc1cc(NC(=O)CSc2nnc(CNC(=O)c3ccccc3)o2)no1	150%	5	2%	-5%	-7	-4%
C=CCN(CC=C)C(=O)c1ccc(OC2CCN(C(C)=O)CC2)c(OC)c1	?	9	9%	2.9µM*	8	-24%
CC(C)(C)C(=O)Nc1ccccc1C(=O)OCc1cc(=O)n2ccsc2n1	.	.	.	.	.	3%
O=C1CSc2ccc(S(=O)(=O)N3CCN(c4ccccc4F)CC3)cc2N1	?	8	-4%	13µM*	-6	-10%
COc1ccc(NC(=O)CSc2nccn2C)c([N+](=O)[O-])c1	58%	23*	.	2%	60*	0%
CCOC(=O)c1c(NC(=O)CSc2nnnn2-c2ccccc2)sc2c1CC(C)(C)NC2(C)C	6.6µM*	-3	19%	2.6µM*	-13	1%
Cc1c(NC(=O)CN2CCN(C(c3ccccc3)c3ccccc3)CC2)c(=O)n(-c2ccccc2)n1C	10µM*	-1	-8%	-9%	-13	-22%
Cc1nc(NC(=O)CSc2nccn2C)sc1C(=O)N(C)C	59%	21*	3%	0%	43*	-14%
SMILES	Pf growth 48h	CHX counter	NS1 function inh	Pf growth 96h	Shiga inhibitor	Sm TGR inh
CN(C)C(=O)CSc1nnc(Cc2ccc([N+](=O)[O-])cc2)o1	76%	-3	-19%	165%	5	8%
COc1ccc(-c2cn3cc(C(=O)NN)ccc3n2)cc1	187%	24*	15%	4.7µM*	42*	26%
N#CC(C#N)=CNc1cccnc1	13%	-1	5%	-9%	-2	-22%
CCOc1ccccc1CN1C(=O)NC(C)(c2ccccc2)C1=O (configuration not stated)	0%	-4	9%	9.3µM*	50	7%
COc1ccc(Cn2c(=O)c3[nH]cnc3n(-c3ccc(C)cc3)c2=O)cc1	?	6	1%	2.3µM*	-7	-11%
CCOc1cc(C2CC(=O)NC3=C2C(=O)C(C(=O)OC)C(C)C3)cc(Br)c1O (configuration not stated)	1.5µM*	-2	2%	23%	30	?
O/N=C/c1cn(-c2ccccc2)nc1-c1ccccc1	1%	14*	-32%	16%	12	1%
Oc1ccc(/C=C/c2ccc3ccccc3n2)cc1	196%	7	.	?	24	-18%
CCn1c(C)nc2cc(C(=O)NNC(=S)Nc3ccccc3)ccc21	85%	32*	0%	90%	71*	.
Cc1cccc(Oc2nc(-c3ccccn3)nc3ccccc23)c1	1.9µM*	34*	-50%	2.6µM*	63*	2%
Oc1cccc(/C=N/Nc2cc(N3CCCC3)nc(N3CCCC3)n2)c1	2.9µM*	14	1%	?	4	-10%
COc1ccc(C2CC(c3ccc(Br)cc3)=NN2C(=O)CSC2=NCCS2)cc1 (configuration not stated)	?	-3	?	4.7µM*	-3	-28%
CCOc1ccc(NC(C)=O)cc1	16%	2	8%	39%	-1	5%
COC(=O)c1ccccc1NC(=O)CSc1nc(Nc2ccccc2)nc(N2CCOCC2)n1	9.3µM*	4	?	-10%	14	-2%
Cc1cccc(CN2CCN(CC(=O)NCCc3ccc(Cl)cc3)C2=O)c1	.	.	.	.	.	-9%
COc1cc(SSc2cc(OC)cc([N+](=O)[O-])c2N)c(N)c([N+](=O)[O-])c1	?	8	14%	9.3µM*	18	-1%
C#CCOc1c(Cl)cc(C2C3=C(CCCC3=O)N(CC(=O)O)C3=C2C(=O)CCC3)cc1OC	-10%	-1	7%	-5%	-1	-6%
Cc1ccc(C)c(OCC(=O)N(C)CC(=O)Nc2ccc(Cl)c(C(F)(F)F)c2)c1	12µM*	.	.	?	.	0%
Oc1cc(O)c2c(c1)O[C@@H](c1ccc(O)c(O)c1)[C@H](O[C@@]1(c3cc(O)c(O)c(O)c3)Oc3cc(O)cc(O)c3[C@H](O)[C@@H]1O)C2	.	.	5%	.	.	.
Cc1c(NC(=O)N2CCCCCC2)c(=O)n(-c2ccccc2)n1C	19%	-5	4%	?	-3	-20%
COc1ccc2o/c(=N\O)c(C(=O)Nc3ccccc3OC)cc2c1	23%	7	-9%	.	27	-10%
Cc1csc(NC(=O)c2cccc(C)c2C)n1	159%	38*	-31%	388%	55	0%
